Compounds without any hit were thinned out: in the full panel of roughly 83,000, 20% have a hit.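 Each cell line was grown in a 96-well plate and treated with one concentration of compound for 48 hours. Values below 10 were considered active.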 A number with no mark means an inactive call. Calls of active or inactive are those of the source.
What was measured:
Experiment in all cases: NCI-60 one-dose screen, 48 h (100 = growth as untreated, 0 = no growth, -100 = all killed)
Details in all cases: 10 µM unless noted
[1] = test system: DU-145 prostate
[2] = test system: K-562 leukemia
[3] = test system: MALME-3M melanoma
[4] = test system: MDA-MB-231 breast
[5] = test system: RXF 393 renal
[6] = test system: SF-268 CNS
[7] = test system: SF-295 CNS
[8] = test system: SF-539 CNS
[9] = test system: UACC-257 melanoma
[10] = test system: M14 melanoma
[11] = test system: HCT-15 colon
[12] = test system: HT29 colon
[13] = test system: SNB-75 CNS
[14] = test system: SNB-19 CNS
[15] = test system: U251 CNS
[16] = test system: PC-3 prostate
[17] = test system: SK-MEL-5 melanoma
[18] = test system: UACC-62 melanoma
[19] = test system: LOX IMVI melanoma
[20] = test system: SK-MEL-28 melanoma

Structure (SMILES)	growth [1]	growth [2]	growth [3]	growth [4]	growth [5]	growth [6]	growth [7]	growth [8]	growth [9]	growth [10]	growth [11]	growth [12]	growth [13]	growth [14]	growth [15]	growth [16]	growth [17]	growth [18]	growth [19]	growth [20]
N#CCCc1c[nH]c2ccccc12	107%	85.4%	98.9%	97.1%	107%	91%	98.3%	95.9%	90.9%	94.7%	104%	91.1%	76.4%	105%	91.3%	78.6%	92.1%	98.6%	90.5%	106%
CCOC(=O)c1cc(C(=O)c2ccc(OC)c(OC)c2)n2ccc(-c3ccccn3)cc12	65.1%	107%	49.6%	58.1%	63.9%	25.3%	69.1%	29.6%	76.3%	101%	83%	76.4%	24.1%	67.8%	21.7%	87%	37.1%	83.5%	84.7%	71%
CC1(C)C(=O)/C(=C\c2ccco2)C[C@]2(C)[C@H]3CC=C4[C@@H]5C[C@](C)(C(=O)O)CC[C@]5(C)CC[C@@]4(C)[C@]3(C)CC[C@@H]12	-33.5% [100 µM] (active)	4.42% [100 µM] (active)	-70% [100 µM] (active)	-58.5% [100 µM] (active)	-85.6% [100 µM] (active)	-77.7% [100 µM] (active)	-48.8% [100 µM] (active)	-77.5% [100 µM] (active)	-49.3% [100 µM] (active)	-43.4% [100 µM] (active)	-86.4% [100 µM] (active)	-50.8% [100 µM] (active)	-82.5% [100 µM] (active)	-91.7% [100 µM] (active)	-80.8% [100 µM] (active)	-32.2% [100 µM] (active)	-72.7% [100 µM] (active)	-83.7% [100 µM] (active)	-93.6% [100 µM] (active)	-75.1% [100 µM] (active)
COc1cc2c(cc1OCCCCCOc1ccc(-n3c(C)nc4ccccc4c3=O)cc1)N=C[C@@H]1CCCN1C2=O	-25.2% (active)	-17.5% (active)	-78.9% (active)	2.33% (active)	-73.9% (active)	-5.47% (active)	-8.19% (active)	-63% (active)	20%	-64.3% (active)	9.39% (active)	-1.24% (active)	-80.9% (active)	1.38% (active)	3.85% (active)	4.39% (active)	-79.6% (active)	-74% (active)	-32.2% (active)	-66.8% (active)
CC1(C)CC(=O)c2c(ccc(C(=O)C[C@@H](N)CO)c2N)O1	18.2%	25.9%	51.2%	20.4%	16.6%	14.9%	21.2%	-3.9% (active)	16.6%	-37.5% (active)	4.96% (active)	-7.99% (active)	63.5%	14%	7.09% (active)	24.7%	29.4%	-9.38% (active)	-59% (active)	17%
O=C(O)c1cccc(CN2CCN(c3cc4c(cc3F)c(=O)c(C(=O)O)cn4C3CC3)CC2)c1O	112%	102%	96.3%	106%	118%	105%	104%	101%	97.7%	101%	104%	102%	92.2%	99.2%	96.2%	93.7%	102%	102%	97.9%	106%
O=C1CC(c2ccccc2)Cc2nc3ccc(Br)cc3cc21 (stereo not given)	-3.21% (active)	6.14% (active)	38.8%	13.2%	28.4%	46.7%	17.2%	1.6% (active)	69.2%	10.2%	16%	2.2% (active)	36.6%	27.4%	18.1%	32%	2.1% (active)	36.2%	31.5%	56.7%
COc1ccc2c(c1)c(-c1noc(C(=O)c3cn(C)c4ncc(Br)cc34)n1)cn2C	50.4%	71%	28.1%	25.4%	27.9%	62.8%	89%	25.7%	92.8%	91.3%	68.4%	58%	-12.8% (active)	78.7%	68.6%	39.7%	50.6%	65.6%	70.9%	71.1%
Ic1ccc2[nH]cc(SSc3c[nH]c4ccc(I)cc34)c2c1	72.5%	9.29% (active)	73.2%	7.64% (active)	46.4%	-18.1% (active)	-19.1% (active)	21.3%	34.6%	27.6%	15.6%	32%	46.6%	13.3%	18.3%	7.98% (active)	86.6%	45.4%	4.6% (active)	40.9%
C[C@H]1[C@H](C)CC[C@]2(C(=O)O)CC[C@]3(C)C(=CC[C@@H]4[C@@]5(C)C/C(=C/c6cccnc6)[C@H](O)C(C)(C)[C@@H]5CC[C@]43C)[C@H]12	5% [100 µM] (active)	13.3% [100 µM]	-24.2% [100 µM] (active)	-17.6% [100 µM] (active)	-13.3% [100 µM] (active)	21.8% [100 µM]	-27.3% [100 µM] (active)	-42.1% [100 µM] (active)	0.776% [100 µM] (active)	1.69% [100 µM] (active)	2.04% [100 µM] (active)	-72.1% [100 µM] (active)	-3.83% [100 µM] (active)	3.05% [100 µM] (active)	-57.2% [100 µM] (active)	17.4% [100 µM]	-64.4% [100 µM] (active)	-70.3% [100 µM] (active)	-91.8% [100 µM] (active)	-49.1% [100 µM] (active)
COc1ncc(-c2ccc3nccc(C#CCCCCC(=O)O)c3c2)cc1NS(=O)(=O)c1ccc(F)cc1F	40.9%	78.6%	-21.4% (active)	41.9%	-20% (active)	36.5%	6.94% (active)	-9.14% (active)	-2.67% (active)	13.9%	27.7%	16.1%	-12.5% (active)	31.1%	31.6%	19.8%	10.3%	-12.6% (active)	28.2%	7.69% (active)
Cc1ccc(NC(=O)N[C@@H](Cc2cc(F)cc(F)c2)C(=O)N[C@@H]2C(=O)N3CCC[C@H]3C(=O)N3CCCC[C@H]3C(=O)N[C@@H](C)C(=O)N3C[C@H](C)C[C@H]3C(=O)O[C@H]2C)cc1	28.8%	14.3%	35%	4.01% (active)	28.8%	28.8%	18.5%	48.6%	18%	34%	14.7%	30.3%	10.7%	22%	29.8%	16.1%	10.8%	25.8%	38.2%	39.4%
CC[C@@H]1NC(=O)[C@@H]2CCCCN2C(=O)[C@@H]2CCCN2C(=O)[C@@H](NC(=O)[C@H](Cc2cc(F)cc(F)c2)NC(=O)Nc2ccc(C3CC3)cc2F)[C@H](C)OC(=O)[C@@H]2C[C@@H](C)CN2C1=O	20%	10.4%	16.9%	-31.2% (active)	-4.47% (active)	22%	-10.1% (active)	24.1%	10.7%	16.8%	4.6% (active)	4.98% (active)	10.4%	15.7%	24.5%	12.5%	-45% (active)	7.28% (active)	16.4%	13.5%
O=C(N/N=C1\c2ccccc2-c2cccc(C(=O)O)c21)c1ccc(O)cc1	101%	105%	88.2%	92.2%	97.6%	96.6%	102%	97.7%	99.5%	98%	107%	98.3%	74%	96.3%	101%	92.1%	99.1%	93.8%	98.9%	102%
CC[C@]12C=CCN3CC[C@@]4(c5ccc(OC)cc5N(C)[C@H]4[C@@](O)(C(=O)OC)[C@@H]1OC(=O)CCC(=O)O[C@H]1CC[C@H]4[C@@H]5CCC6=CC(=O)CC[C@@H]6[C@H]5CC[C@]14C)[C@@H]32	26% [100 µM]	7.54% [100 µM] (active)	-16.4% [100 µM] (active)	-39.4% [100 µM] (active)	-27.5% [100 µM] (active)	31.9% [100 µM]	4.5% [100 µM] (active)	-40.4% [100 µM] (active)	14.8% [100 µM]	1.67% [100 µM] (active)	14.5% [100 µM]	-21.8% [100 µM] (active)	-27.2% [100 µM] (active)	21.7% [100 µM]	10.8% [100 µM]	11.3% [100 µM]	-95.3% [100 µM] (active)	-53.8% [100 µM] (active)	-29.5% [100 µM] (active)	-7.77% [100 µM] (active)

From PubChem BioAssay (NCI)
